The target of test [1] is Lysosomal acid glucosylceramidase (Homo sapiens) (UniProt P04062). The test can be described thus: Glucocerebrosidase-p2 (AID 348; in the data active means potency below about 10 µM; further: potency means the concentration at half of the fitted maximal effect). The settings on record: purified GBA, blue fluorogenic substrate, 40 min. Put shortly:
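Normal human glucocerebrosidase (0.2 nM) with blue fluorogenic substrate (80 uM final) in citrate/phosphate pH 5.9 with 10mM sodium taurocholate, 0.01% tween-20; 40 min RT, NaOH/glycine stop; fluorescence Ex 365/Em 440; AC50 from a titration from 0.6 nM upwards.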

Test [2] is described as follows: AP1 Signaling Pathway (AID 357). Further: on the % scale 0 is the no-effect control and ±100 the full control effect. The settings on record: ME-180 AP-1-bla reporter, EGF-induced, beta-lactamase ratio, 5 h; at 7.69 µM (top of the series) unless noted. The procedure, abridged: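 Cells are seeded overnight, exposed to compound titrations and an EC50 level of EGF for 5 hours at 37 °C, then loaded with CCF4 dye for 2.5 hours. Beta-lactamase activity under the AP-1 element is read as a blue/green ratio.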

The nature of test [3]: NFAT Signaling Pathway (AID 444).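 Further: carbachol stimulus at about its EC50 of 1 µM final; on the % scale 0 is the no-effect control and ±100 the full control effect.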 The settings on record: Jurkat NFAT-bla M1, carbachol, beta-lactamase ratio, 5 h; at 7.69 µM (top of the series) unless noted. The procedure, abridged: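 Jurkat cells with NFAT-driven β-lactamase reporter and co-expressed M1 receptor, stimulated with carbachol (final 1 uM, ~EC50), compound titration, 5 h at 37 °C. CCF4 loaded 1 h at RT; 460/530 nm ratio gave %activity and AC50.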

Test [4] can be described thus: Stat Signaling Pathway (AID 446).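 Further: ME-180 cervical cancer cells given 40 pM IL-6 alongside compound; SIE-controlled beta-lactamase reporter measured as 460/530 nm FRET emission ratio; on the % scale 0 is the no-effect control and ±100 the full control effect.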 The settings on record: ME-180 SIE beta-lactamase reporter, IL-6 stimulated, 5 h; at 7.69 µM (top of the series) unless noted. The procedure, abridged:
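Normalization used AC90 stimulation (300 pM IL-6) and AC90 inhibition (125 nM pan-JAK inhibitor at 40 pM IL-6). The underlying signal is SIE-driven beta-lactamase in ME-180 cells after 5 h IL-6 exposure with compound.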

Test [5] deals with Glucocorticoid receptor (Homo sapiens) (UniProt P04150). Briefly: GR-EFC Redistribution (AID 451; calls by dose curve; further: potency means the concentration at half of the fitted maximal effect). The settings on record: CHO-K1 GR-EFC translocation, beta-gal luminescence, 2 h. The procedure, abridged:
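CHO-K1 cells expressing nuclear EA and GR-ED fragments of b-gal; compounds titrated up to 46 uM final, 2 h at 37 C. GR nuclear translocation read as complemented b-gal luminescence after 1 h RT detection.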

In test [6] the target is Mitogen-activated protein kinase 10 (Mus musculus) (UniProt Q61831). Briefly: JNK3 AlphaScreen Assay (AID 530).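 Further: kinase came from lysate of stimulated human HepG2 cells; signal reports phosphorylation of biotinylated GST-cJun 1-79 at Ser73 with 10 µM ATP; on the % scale 0 is the no-effect control and ±100 the full control effect.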 The settings on record: JNK3 lysate, c-Jun phosphorylation; series mostly up to 57.1 µM. The procedure, abridged: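 HepG2 lysate (IL-1b/TNFa pre-activated) + biotin-GST-cJun 1-79 + anti-pSer73 cJun; cpd titration, 15 min RT; ATP 10 uM start; Tris pH 7.6, MgCl2, DTT, vanadate; beads in EDTA buffer; AlphaScreen.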

In test [7] the target is 3',5'-cyclic-AMP phosphodiesterase 4B (Homo sapiens) (UniProt Q07343). Briefly: qHTS Assay for Inhibitors of PDE-IV (AID 607; active means well fitted activation curve with a large enough effect in the main read-out, with a control signal flat, not every such curve was filed as active; further: % of control where 0% means no effect). The settings on record: HEK293 ACTOne CNG channel cells, membrane potential fluorescence; series mostly up to 22.9 µM. Put shortly: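 HEK293 ACTOne cells with CNG channel (1000/well), endogenous PDE4; membrane potential dye, compounds up to 22.9 uM final. Fluorescence Ex 535/Em 590; RO 20-1724 (100 uM final) as reference.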
Chain of 3',5'-cyclic-AMP phosphodiesterase 4B (Homo sapiens) (Q07343 whole entry, looked up): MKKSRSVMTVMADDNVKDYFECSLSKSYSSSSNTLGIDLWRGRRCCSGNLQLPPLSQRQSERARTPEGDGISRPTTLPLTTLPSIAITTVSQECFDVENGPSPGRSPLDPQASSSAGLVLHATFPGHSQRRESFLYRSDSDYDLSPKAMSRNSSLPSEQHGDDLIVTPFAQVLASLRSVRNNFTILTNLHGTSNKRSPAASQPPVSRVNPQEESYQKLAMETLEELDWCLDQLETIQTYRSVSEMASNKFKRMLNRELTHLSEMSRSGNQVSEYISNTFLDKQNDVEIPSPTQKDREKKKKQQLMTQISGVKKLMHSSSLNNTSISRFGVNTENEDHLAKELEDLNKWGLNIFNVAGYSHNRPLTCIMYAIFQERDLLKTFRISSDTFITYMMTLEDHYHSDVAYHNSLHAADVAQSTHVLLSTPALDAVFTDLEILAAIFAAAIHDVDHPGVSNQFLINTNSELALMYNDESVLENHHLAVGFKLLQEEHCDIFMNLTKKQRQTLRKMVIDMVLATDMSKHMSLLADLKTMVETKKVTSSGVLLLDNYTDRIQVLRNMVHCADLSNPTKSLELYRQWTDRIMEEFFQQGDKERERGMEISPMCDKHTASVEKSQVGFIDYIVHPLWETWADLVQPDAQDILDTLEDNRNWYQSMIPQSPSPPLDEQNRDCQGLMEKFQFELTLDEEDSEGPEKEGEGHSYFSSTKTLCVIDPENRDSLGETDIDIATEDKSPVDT

Test [8] has as its target Cytochrome P450 3A4 (Homo sapiens) (UniProt P08684). The test can be described thus: qHTS Assay for Inhibitors and Substrates of Cytochrome P450 3A4 (AID 884; active means well fitted curve in the direction sought with a large enough effect; an effect the other way counts as inactive or inconclusive; further: potency means the concentration at half of the fitted maximal effect; nearly all actives have a fitted effect of over 50% in size). The settings on record: recombinant CYP3A4, Luciferin-PPXE luminescence; series mostly up to 57.1 µM. The procedure, abridged: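 Luminescent readout of luciferin produced by CYP3A4 (20 nM) dealkylation of Luciferin-PPXE, 25 uM (its KM). NADPH-driven reaction ran 60 min at RT after 10 min compound preincubation; data scaled to 57 uM ketoconazole as 100% inhibition.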

Test [9] has the same target. The test can be described thus: qHTS Assay for Activators of Cytochrome P450 3A4 (AID 885; active means well fitted curve in the direction sought with a large enough effect; an effect the other way counts as inactive or inconclusive; further: nearly all actives have a fitted effect of over 65% in size). The settings on record: recombinant CYP3A4, Luciferin-PPXE luminescence, 60 min; series mostly up to 57.1 µM. Put shortly: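 Human CYP3A4 dealkylates Luciferin-PPXE to luciferin, which luciferase detection converts to light. Substrate was at its KM (25uM), buffer 200mM KPO4, reaction 60 min at RT.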

The nature of test [10]: Primary qHTS for small molecule stabilizers of the endoplasmic reticulum resident proteome: Secreted ER Calcium Modulated Protein (SERCaMP) assay (AID 1508630; active means well fitted curve in the direction sought with a large enough effect; an effect the other way counts as inactive or inconclusive; further: on the % scale 0 is the no-effect control and ±100 the full control effect). The settings on record: SH-SY5Y GLuc-SERCaMP (Gaussia luciferase released on ER calcium loss) secretion, thapsigargin, luminescence; series mostly up to 38.4 µM. The procedure, abridged: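 The SH-SY5Y reporter protocol was run at 3 concentrations up to 38.3 uM (primary) or 11 concentrations (follow-up): 16 h compound, 100 nM thapsigargin for 4 h, then extracellular luciferase luminescence.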

Test [11] has as its target Cytochrome P450 2C9 (Homo sapiens) (UniProt P11712). Briefly: qHTS Assay for Inhibitors and Substrates of Cytochrome P450 2C9 (AID 883; active means well fitted curve in the direction sought with a large enough effect; an effect the other way counts as inactive or inconclusive; further: potency means the concentration at half of the fitted maximal effect; nearly all actives have a fitted effect of over 60% in size). The settings on record: recombinant CYP2C9, luciferin-H luminescence, 60 min; series mostly up to 57.1 µM. Put shortly:
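Human CYP2C9 (10nM) with Luciferin-H at 100uM (its KM) in 25mM KPO4; compound preincubated 10 min at 37C, then NADPH regeneration for 60 min at 37C. Luciferin read by luminescence after detection reagent; normalized to 57uM sulphaphenazole as full inhibition.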

Test [12] has as its target Cytochrome P450 2C19 (Homo sapiens) (UniProt P33261). Briefly: qHTS Assay for Inhibitors and Substrates of Cytochrome P450 2C19 (AID 899; active means well fitted curve in the direction sought with a large enough effect; an effect the other way counts as inactive or inconclusive; further: potency means the concentration at half of the fitted maximal effect; nearly all actives have a fitted effect of over 60% in size). The settings on record: recombinant CYP2C19, luciferin-H EGE luminescence; series mostly up to 57.1 µM. Put shortly:
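5 nM human CYP2C19 with 10uM Luciferin-H EGE (at KM) in 50mM KPO4, compound preincubated 10 min at 37C, then NADPH regeneration for 60 min at 37C. Luciferin read by luminescence after detection reagent; normalized to 57uM ketoconazole as full inhibition.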

The nature of test [13]: qHTS Assay for Identification of Small Molecule Agonists for Hypoxia Response Element Signaling Pathway (AID 914; active means well fitted activation curve with a large enough effect in the signal ratio, with a control signal flat, not every such curve was filed as active; the % refers to the signal ratio; further: % of control where 0% means no effect). The settings on record: ME-180 (cervical carcinoma) HRE-bla reporter, beta-lactamase ratio, CoCl2, 17 h; activation: active compounds read high. The procedure, abridged:
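ME-180 cells carrying an HRE-driven beta-lactamase reporter were treated with compounds in a titration series plus an EC50 level of CoCl2 for 17 h at 37 degrees Celsius; CCF4 readout as the 460nm/530nm ratio gave AC50 values.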

The target in test [14] is Glucocorticoid receptor (Homo sapiens) (UniProt P04150). The test can be described thus: GR-GFP Redistribution (AID 450;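 active means compounds whose dose series gives a full or clear partial fitted curve of increased nuclear translocation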; further: potency means the concentration at half of the fitted maximal effect). The settings on record: U2OS GR-GFP nuclear translocation, laser cytometry, 2 h.
Chain of Glucocorticoid receptor (Homo sapiens) (P04150 whole entry, looked up, the tested form may be a part): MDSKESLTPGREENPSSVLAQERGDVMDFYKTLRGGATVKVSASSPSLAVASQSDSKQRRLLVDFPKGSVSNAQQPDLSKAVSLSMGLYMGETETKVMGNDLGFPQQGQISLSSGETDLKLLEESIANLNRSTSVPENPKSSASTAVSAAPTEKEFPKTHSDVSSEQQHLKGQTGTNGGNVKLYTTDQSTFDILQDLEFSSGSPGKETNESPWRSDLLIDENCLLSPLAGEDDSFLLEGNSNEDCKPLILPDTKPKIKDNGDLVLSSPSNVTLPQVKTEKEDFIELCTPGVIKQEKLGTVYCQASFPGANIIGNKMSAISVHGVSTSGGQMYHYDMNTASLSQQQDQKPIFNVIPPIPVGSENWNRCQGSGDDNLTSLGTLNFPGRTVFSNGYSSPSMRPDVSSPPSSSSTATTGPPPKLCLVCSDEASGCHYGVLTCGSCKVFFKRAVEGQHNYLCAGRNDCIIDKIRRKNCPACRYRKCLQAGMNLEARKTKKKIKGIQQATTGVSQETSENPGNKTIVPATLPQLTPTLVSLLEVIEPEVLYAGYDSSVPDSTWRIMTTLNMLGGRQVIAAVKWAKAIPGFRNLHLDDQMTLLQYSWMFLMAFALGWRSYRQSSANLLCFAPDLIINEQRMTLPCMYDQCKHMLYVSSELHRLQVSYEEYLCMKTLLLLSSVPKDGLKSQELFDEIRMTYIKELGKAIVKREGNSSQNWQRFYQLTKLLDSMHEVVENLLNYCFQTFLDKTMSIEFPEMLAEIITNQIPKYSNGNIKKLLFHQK

The text below walks through data of PubChem BioAssay (NCATS).

Unmarked numbers belong to inactive results. Inconclusive results are not listed. Calls of active or inactive are those of the source. Unless noted, the call rests on the fitted dose curve; in most records, active means well fitted curve in either direction with a large enough effect (not every such curve was filed as active); inconclusive means small, poorly fitted or top-dose-only effect, or another doubt; inactive means flat fitted curve, though single readings scatter.

Chain of Cytochrome P450 3A4 (Homo sapiens) (P08684 whole entry, looked up): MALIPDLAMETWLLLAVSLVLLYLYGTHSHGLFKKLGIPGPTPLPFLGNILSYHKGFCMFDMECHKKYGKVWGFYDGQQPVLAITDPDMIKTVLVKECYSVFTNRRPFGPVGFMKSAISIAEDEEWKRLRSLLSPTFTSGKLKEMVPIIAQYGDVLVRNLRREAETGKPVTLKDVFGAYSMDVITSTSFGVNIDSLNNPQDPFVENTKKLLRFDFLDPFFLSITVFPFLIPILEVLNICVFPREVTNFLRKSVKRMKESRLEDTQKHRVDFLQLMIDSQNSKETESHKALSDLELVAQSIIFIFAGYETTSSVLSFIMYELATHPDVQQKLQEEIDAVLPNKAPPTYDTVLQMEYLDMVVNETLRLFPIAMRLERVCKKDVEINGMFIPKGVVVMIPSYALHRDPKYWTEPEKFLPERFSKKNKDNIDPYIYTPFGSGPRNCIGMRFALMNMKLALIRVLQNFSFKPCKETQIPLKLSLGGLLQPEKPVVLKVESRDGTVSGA
Chain of Lysosomal acid glucosylceramidase (Homo sapiens) (P04062 whole entry, looked up): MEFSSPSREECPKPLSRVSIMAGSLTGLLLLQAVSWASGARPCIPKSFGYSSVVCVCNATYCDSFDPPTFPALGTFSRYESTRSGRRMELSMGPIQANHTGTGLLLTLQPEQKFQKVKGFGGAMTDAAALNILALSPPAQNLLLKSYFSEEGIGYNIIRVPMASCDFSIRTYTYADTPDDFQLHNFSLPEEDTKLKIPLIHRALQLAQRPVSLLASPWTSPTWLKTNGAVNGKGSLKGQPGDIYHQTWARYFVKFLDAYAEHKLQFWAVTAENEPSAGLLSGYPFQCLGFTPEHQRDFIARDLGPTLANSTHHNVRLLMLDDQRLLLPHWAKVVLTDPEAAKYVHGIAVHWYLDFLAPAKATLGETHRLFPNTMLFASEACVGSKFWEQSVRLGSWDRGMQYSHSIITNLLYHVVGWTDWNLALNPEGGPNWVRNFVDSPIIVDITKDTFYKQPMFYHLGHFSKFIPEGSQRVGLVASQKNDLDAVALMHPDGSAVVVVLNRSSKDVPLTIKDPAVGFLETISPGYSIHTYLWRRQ
Chain of Cytochrome P450 2C19 (Homo sapiens) (P33261 whole entry, looked up): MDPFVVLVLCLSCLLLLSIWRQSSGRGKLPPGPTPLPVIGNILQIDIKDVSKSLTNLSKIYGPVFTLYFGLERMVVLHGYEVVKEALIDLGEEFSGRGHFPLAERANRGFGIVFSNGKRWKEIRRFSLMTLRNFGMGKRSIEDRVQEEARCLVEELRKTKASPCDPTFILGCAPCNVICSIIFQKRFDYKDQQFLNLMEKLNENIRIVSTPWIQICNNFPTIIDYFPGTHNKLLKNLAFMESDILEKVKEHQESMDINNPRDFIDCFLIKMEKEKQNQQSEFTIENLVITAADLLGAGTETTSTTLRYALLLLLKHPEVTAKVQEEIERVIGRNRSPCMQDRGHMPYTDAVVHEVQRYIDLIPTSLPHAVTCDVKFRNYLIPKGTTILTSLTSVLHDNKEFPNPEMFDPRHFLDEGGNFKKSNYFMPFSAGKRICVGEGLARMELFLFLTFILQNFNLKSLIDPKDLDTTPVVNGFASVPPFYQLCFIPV
Chain of Cytochrome P450 2C9 (Homo sapiens) (P11712 whole entry, looked up): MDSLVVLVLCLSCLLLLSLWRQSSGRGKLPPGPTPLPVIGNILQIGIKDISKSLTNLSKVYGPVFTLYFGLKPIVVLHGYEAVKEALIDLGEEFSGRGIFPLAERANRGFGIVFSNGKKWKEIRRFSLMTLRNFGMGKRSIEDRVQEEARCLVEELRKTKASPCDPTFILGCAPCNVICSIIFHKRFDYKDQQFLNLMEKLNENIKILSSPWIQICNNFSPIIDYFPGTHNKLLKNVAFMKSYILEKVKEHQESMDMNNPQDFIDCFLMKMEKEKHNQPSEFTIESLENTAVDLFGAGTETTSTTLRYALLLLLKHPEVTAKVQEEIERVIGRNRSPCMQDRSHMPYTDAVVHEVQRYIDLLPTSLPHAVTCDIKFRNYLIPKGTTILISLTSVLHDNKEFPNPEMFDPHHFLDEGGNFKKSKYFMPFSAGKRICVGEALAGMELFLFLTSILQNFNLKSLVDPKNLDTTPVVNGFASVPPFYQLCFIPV

On to `O=C(c1cccc(F)c1)N1CCC[C@@]2(CCN(Cc3ccncc3)C2)C1`, for which the Potency was above 11.4 µM in [1], above 46 µM in test [5] and 3.16 µM (active) in [8]. The activity change, negative = inhibition was -12% in test [2] and -14.7% in [3]. Also, the activity, negative = inhibition in test [4] is -0.901%. For the same compound, the Potency result in test [6], in test [7] and in [9] was “inactive” in each case. Also, the result in test [10] was inactive.
`COCC(=O)N1CCC2(CC1)CN(C(=O)Nc1ccccc1)C2`: the Potency in test [1] was above 11.4 µM; in test [5] it was above 46 µM; in [11], 1.58 µM (active); in test [12], 5.01 µM (active). In addition, the activity change, negative = inhibition in test [2] is 7.47%; in [3], 18.9%. In addition, the activity, negative = inhibition in [4] was -7.39%. For the same compound, the Potency result in [6] and in [7] was “inactive” throughout. Further, the outcome in test [10] was inactive.
`O=C(c1cccc(F)c1)N1CCC2(CCCN(c3ccccc3)C2)CC1`: the Potency is above 11.4 µM in test [1], above 46 µM in test [5] and 5.01 µM (active) in [12]. Also, the figures for the activity change, negative = inhibition in test [2] and in test [3] were -4.36% and -1.29%, respectively. Besides, the activity, negative = inhibition in [4] was -11.8%. The Potency entry in test [6], in test [7] and in [9] was “inactive” each time. In test [13], the activation was -3.27%. Moreover, the result in test [10] was inactive.
Turning to `COc1ccc(C(=O)N2CCC3(CCCN(c4ccccn4)C3)CC2)cc1`, the results for the Potency in test [1] and in test [5] were above 11.4 µM and above 46 µM, respectively. Besides, the activity change, negative = inhibition is -4.8% in test [2] and -8.78% in test [3]. The activity, negative = inhibition in test [4] was -3.02%. Further, the Potency entry in [6] and in test [7] was “inactive” throughout. Further, in [10], the result was inactive.
Consider `CCNc1ncc2nc(-c3cccs3)c(=O)n(-c3ccc(OC)cc3)c2n1`, for which the values for the Potency in test [1], in test [14] and in test [5] were above 11.4 µM, above 9.22 µM and above 46 µM, respectively. For the same compound, the activity change, negative = inhibition is -0.164% in [2] and -15.9% in test [3]. For the same compound, the Potency result in test [6] was “inactive”. The result in test [10] was inactive.
As for `COc1ccc(C(=O)N2CCC[C@@]3(CCN(Cc4nccs4)C3)C2)cc1`, the Potency was above 11.4 µM in [1] and above 46 µM in test [5]. Also, the activity change, negative = inhibition was -5.52% in [2] and -6.27% in [3]. The activity, negative = inhibition in test [4] is -1.52%. In addition, the Potency entry in test [6] and in test [7] was “inactive” each time. In test [10], the outcome was inactive.
On to `O=C(Nc1cccc(F)c1)N1CCCC2(CCN(C(=O)c3csnn3)CC2)C1`, for which the Potency is above 11.4 µM in [1] and above 46 µM in test [5]. Further, the activity change, negative = inhibition is -12.3% in [2] and -19.5% in [3]. Further, the activity, negative = inhibition in test [4] is -9.38%. The Potency result in [6] and in test [7] was “inactive” in each case. Besides, the result in [10] was inactive.
